From PubChem BioAssay

Columns and labels:
[1] = system: Human papillomavirus type 1a protein E7 (residues 44-93); assay: HPV1a E7 fragment binders on microarrays, primary screen, biochemical, small-molecule microarray, residues 44-93, 635 nm fluorescence (AID 1108); conditions: small-molecule microarray binding, fluorescence 635 nm; higher = more signal;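 further: E7 fragment applied at 1 µg/mL in TBST for 1 h at 4 C; score combines spot fluorescence with its signal to noise ratio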
[2] = modulators of HCV replicon luciferase signal, primary screen, HCV replication inhibitor project, Huh7 cells, luciferase reporter (AID 1109); conditions: 48 h, higher = more signal;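 further: huh7 hepatoma cells harbouring a luciferase neomycin HCV replicon reporter; luciferase luminescence as measure of HCV replicon replication; test concentration not given here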
[3] = target: Left-right determination factor 2 (Homo sapiens) (UniProt O00292); assay: LEFTY2 binders on small-molecule microarrays, primary screen, biochemical, small-molecule microarray, 635 nm fluorescence scan (AID 1110); conditions: LEFTY2 binding, higher = more signal
Sequence of Left-right determination factor 2 (Homo sapiens) (O00292 whole entry, looked up): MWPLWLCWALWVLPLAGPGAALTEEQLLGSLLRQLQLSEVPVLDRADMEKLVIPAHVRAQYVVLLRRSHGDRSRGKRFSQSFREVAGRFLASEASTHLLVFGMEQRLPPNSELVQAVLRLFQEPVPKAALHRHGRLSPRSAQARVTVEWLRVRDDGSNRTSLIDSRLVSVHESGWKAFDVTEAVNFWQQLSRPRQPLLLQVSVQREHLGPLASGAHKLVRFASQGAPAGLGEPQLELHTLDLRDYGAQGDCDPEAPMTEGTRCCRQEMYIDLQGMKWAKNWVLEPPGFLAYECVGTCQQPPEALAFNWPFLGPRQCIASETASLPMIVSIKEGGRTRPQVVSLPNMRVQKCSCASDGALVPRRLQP

[4] = target: Calmodulin-1 (Homo sapiens) (UniProt P0DP23); assay: CALM1 binders on microarrays, EGTA buffer, profiling panel, biochemical, small-molecule microarray, Cy5-labelled CALM1 (AID 1111); conditions: Cy5-CALM1 binding fluorescence, higher = more signal;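 further: labelled calmodulin applied in Tris saline Tween buffer holding calcium plus EGTA and DTT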
[5] = target: Calmodulin-1 (Homo sapiens) (UniProt P0DP23); assay: calcium-bound CALM1 binders on microarrays, profiling panel, artefact control for SMM control-protein annotation, biochemical, small-molecule microarray, Cy5-labelled CALM1, plus calcium (AID 1112); conditions: Cy5-CALM1 binding fluorescence, higher = more signal;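 further: score merges spot fluorescence with signal to noise from triplicate slides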
[6] = small-molecule microarray binders of probe aWnt5a, primary screen, biochemical, biotinylated probe, 635/667 nm fluorescence (AID 1113); conditions: higher = more signal;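 further: score merges 667 nm fluorescence intensity with signal-to-noise per printed feature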
[7] = small-molecule microarray binders of probe aShh, primary screen, biochemical, biotinylated probe, 635/667 nm fluorescence (AID 1114); conditions: higher = more signal;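 further: probe is biotin-labelled aShh protein from a stem cell growth factor screen; measures binding of labelled protein to compounds printed on the slide; score merges feature fluorescence at 667 nm with signal-to-noise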
[8] = small-molecule microarray binders of probe aNog, primary screen, biochemical, biotinylated probe, 635/667 nm fluorescence (AID 1115); conditions: higher = more signal;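 further: probe is biotinylated aNog protein used at 0.15 µg/mL for 1 h at 4 C; z-score combines 667 nm fluorescence of each spot with its signal to noise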
[9] = target: Torsin-1A-interacting protein 1 (Homo sapiens) (UniProt Q5JTV8); assay: LAP1 binders from COS7 cell lysate, primary screen, small-molecule microarray, 635/667 nm fluorescence (AID 1116); conditions: COS7-hLAP1 lysate binding, 635 nm fluorescence, higher = more signal
Sequence of Torsin-1A-interacting protein 1 (Homo sapiens) (Q5JTV8 whole entry, looked up): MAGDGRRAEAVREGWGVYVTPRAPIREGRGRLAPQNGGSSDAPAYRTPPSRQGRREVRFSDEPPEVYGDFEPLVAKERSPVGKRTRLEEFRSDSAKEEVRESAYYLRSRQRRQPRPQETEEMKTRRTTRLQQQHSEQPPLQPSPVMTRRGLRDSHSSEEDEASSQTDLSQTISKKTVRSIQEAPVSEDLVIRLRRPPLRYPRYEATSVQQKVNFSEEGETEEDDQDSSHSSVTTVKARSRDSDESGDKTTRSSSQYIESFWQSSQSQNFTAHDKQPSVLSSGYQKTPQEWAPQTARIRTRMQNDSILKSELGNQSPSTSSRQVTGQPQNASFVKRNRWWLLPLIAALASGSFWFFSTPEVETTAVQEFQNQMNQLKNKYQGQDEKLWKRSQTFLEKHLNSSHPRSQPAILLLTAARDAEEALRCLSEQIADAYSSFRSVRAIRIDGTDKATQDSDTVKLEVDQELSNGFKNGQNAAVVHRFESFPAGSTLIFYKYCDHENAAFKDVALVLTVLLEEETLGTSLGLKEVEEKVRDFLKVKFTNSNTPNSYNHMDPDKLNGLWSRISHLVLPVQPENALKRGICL

[10] = target: Alpha-bungarotoxin (Bungarus multicinctus) (UniProt P60615); assay: alpha-bungarotoxin binders on microarray, profiling panel, artefact control for SMM control protein annotation, biochemical, small-molecule microarray, Alexa647 label, 635/667 nm fluorescence (AID 1117); conditions: alpha-BTX-A647 binding fluorescence, higher = more signal
Sequence of Alpha-bungarotoxin (Bungarus multicinctus) (P60615 whole entry, looked up): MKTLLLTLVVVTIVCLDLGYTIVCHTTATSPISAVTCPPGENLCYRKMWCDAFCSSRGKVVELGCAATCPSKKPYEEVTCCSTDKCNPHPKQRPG

## CN(C)CCCNC(=O)[C@@H]1c2ccccc2C(=O)N(CC23CC4CC(CC(C4)C2)C3)[C@H]1c1ccc(CO)cc1
[1]
  composite z-score: 1.47
[2]
  z-score: -3.1
[3]
  composite z-score: 0.832
[4]
  composite z-score: 0.309
[5]
  composite z-score: -0.632
[6]
  composite z-score: 0.0215
[7]
  composite z-score: -0.542
[8]
  composite z-score: -0.403
[9]
  composite z-score: 0.858
[10]
  composite z-score: 1.65

## C[C@@H]1ON(c2ccc(C(=O)OC(C)(C)C)cc2)[C@H](c2ccc(Br)cc2)[C@H]1C(=O)N1C(=O)OC[C@H]1Cc1ccccc1
[1]
  composite z-score: 1.38
[2]
  z-score: 1.05
[3]
  composite z-score: 0.498
[4]
  composite z-score: 0.79
[5]
  composite z-score: -0.115
[6]
  composite z-score: -0.0643
[7]
  composite z-score: -0.138
[8]
  composite z-score: 0.25
[9]
  composite z-score: 0.323
[10]
  composite z-score: 0.544

## COC(=O)[C@@]1(Cc2ccc(OC)cc2)[C@H]2c3cc(C(=O)N(C)C)n(CCc4c[nH]c5ccc(O)cc45)c3C[C@H]2CN1C(=O)c1ccccc1
[1]
  composite z-score: 1.06
[2]
  z-score: -0.0903
[3]
  composite z-score: -0.217
[4]
  composite z-score: 1.83
[5]
  composite z-score: 1.25
[6]
  composite z-score: -0.0196
[7]
  composite z-score: 0.488
[8]
  composite z-score: 2.27
[9]
  composite z-score: 1.3
[10]
  composite z-score: 1.28

## CN(C)CCCN1C(=O)[C@@]2(c3ccc([N+](=O)[O-])cc3)CC(=O)N(CC34CC5CC(CC(C5)C3)C4)[C@@H]2c2ccc(CO)cc21
[1]
  composite z-score: 0.869
[2]
  z-score: -1.49
[3]
  composite z-score: -0.741
[4]
  composite z-score: -0.301
[5]
  composite z-score: -0.828
[6]
  composite z-score: -0.152
[7]
  composite z-score: 0.111
[8]
  composite z-score: -0.302
[9]
  composite z-score: -0.301
[10]
  composite z-score: -0.0251

## COCCOC(=O)N1C(=O)[C@@]2(c3cc(C#CC4(O)CCCCCC4)ccc31)[C@H](C(=O)N1CCCCCCC1)[C@H]1C(=O)O[C@H](c3ccccc3)[C@H](c3ccccc3)N1[C@@H]2c1ccc(OCCO)cc1
[1]
  composite z-score: 1.33
[2]
  z-score: -1.74
[3]
  composite z-score: 1.52
[4]
  composite z-score: 2.33
[5]
  composite z-score: 1.01
[6]
  composite z-score: 1.12
[7]
  composite z-score: 2.59
[8]
  composite z-score: 2.98
[9]
  composite z-score: 4.12
[10]
  composite z-score: 2.89

## COc1ccc([Si](C)(C)[C@@H]2[C@@H](CC(=O)N3CCC[C@H]3CO)O[C@]3(C(=O)N(Cc4ccc(N5C(=O)c6cccc7cccc5c67)cc4)c4ccccc43)[C@H]2C)cc1
[1]
  composite z-score: 1.45
[2]
  z-score: -2.25
[3]
  composite z-score: 0.515
[4]
  composite z-score: 0.692
[5]
  composite z-score: -0.292
[6]
  composite z-score: -0.0437
[7]
  composite z-score: 0.14
[8]
  composite z-score: -0.37
[9]
  composite z-score: 1.44
[10]
  composite z-score: 1.82

## C=CCNC(=O)[C@@H]1[C@H]2C(=O)O[C@H](c3ccccc3)[C@H](c3ccccc3)N2[C@H](c2ccccc2OCCO)[C@@]12C(=O)N(C(=O)OCCOC)c1ccc(C#CC3=CCCCC3)cc12
[1]
  composite z-score: 0.829
[2]
  z-score: -2.12
[3]
  composite z-score: 0.167
[4]
  composite z-score: 0.743
[5]
  composite z-score: -0.0835
[6]
  composite z-score: -0.124
[7]
  composite z-score: -0.0553
[8]
  composite z-score: 0.394
[9]
  composite z-score: 1.15
[10]
  composite z-score: 1.59

## CCCCN1CC=CC23O[C@@H]4/C=C\CCC(C)OC(=O)C4[C@H]2C(=O)N(CCCCCCO)[C@@H]3C1=O (stereo not given in full)
[1]
  composite z-score: 0.111
[2]
  z-score: -0.0691
[3]
  composite z-score: -0.567
[4]
  composite z-score: 0.119
[5]
  composite z-score: 0.282
[6]
  composite z-score: 0.0321
[7]
  composite z-score: -0.0709
[8]
  composite z-score: -0.168
[9]
  composite z-score: 1.47
[10]
  composite z-score: -0.637
